Shown are actives, neighbours in structure and some others; about 1.4% of the full set was active somewhere.
Mtb MenB inh: blocks the Mycobacterium tuberculosis MenB enzyme | P9WNP5 | MenB enzyme assay, absorbance read-out | inhibition, % (no concentration beside the values) | hit rate 0.43% among 100,000 | AID 540299; in the data active = inhibition above about 21%, passing the limit was not always enough
Polio RdRp inh: poliovirus RNA polymerase inhibition. P03300. poliovirus polymerase elongation, fluorescence polarization; active compounds read low. % elongation, % (compound at 16.7 µg/mL). hit rate 0.66% among 150,000. AID 588519; in the data active = % elongation below about 90%
Target sequence (P03300 1749-2209 limits assumed): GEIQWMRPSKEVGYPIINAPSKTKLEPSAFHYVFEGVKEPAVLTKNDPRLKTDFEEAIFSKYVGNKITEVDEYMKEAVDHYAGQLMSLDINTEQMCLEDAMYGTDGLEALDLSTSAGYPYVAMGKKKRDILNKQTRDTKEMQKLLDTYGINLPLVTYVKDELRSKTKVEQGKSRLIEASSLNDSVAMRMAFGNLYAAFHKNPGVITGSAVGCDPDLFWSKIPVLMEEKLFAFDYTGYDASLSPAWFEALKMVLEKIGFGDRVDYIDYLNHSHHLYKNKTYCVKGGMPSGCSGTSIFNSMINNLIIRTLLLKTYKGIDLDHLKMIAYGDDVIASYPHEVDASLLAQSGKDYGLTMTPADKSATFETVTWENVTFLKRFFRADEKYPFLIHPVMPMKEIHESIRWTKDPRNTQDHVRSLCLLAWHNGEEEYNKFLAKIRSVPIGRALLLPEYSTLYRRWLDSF
AID504770: E. coli YBA685 growth inhibition, screen for V. cholerae RctB inhibitors. z-score (test concentration not listed). hit rate 0.27% among 130,000. AID 504770. E. coli YBA685 rctB-dependent plasmid, OD600 growth, 3 h; active compounds read low; in the data active = z-score below about -2, passing the limit was not always enough
Mtb MbtI inh: inhibitors of Mycobacterium tuberculosis siderophore enzyme MbtI | P9WFX0 | purified MbtI enzyme, fluorescence intensity read-out | inhibition, % (concentration not given with the values) | hit rate 0.89% among 100,000 | AID 493033; in the data active = inhibition mostly above about 56%, no sharp cut-off; inactive = mostly below about 77%
* hit, by the source's call; i = inactive; nt = not tested or not shown; ! = not confirmed by another sample.

SMILES	Mtb MenB inh	Polio RdRp inh	AID504770	Mtb MbtI inh
COc1ccc(Cl)cc1NC(=O)c1sc2nc(-c3ccc(OC)c(OC)c3)ccc2c1N	nt	104	nt	nt
O=C1c2ccccc2C(O)(c2ncc[nH]2)N1CCO (stereo unspecified)	nt	nt	-0.2	-16
O=C1OC(c2ccccc2)OC(=O)C1=Cc1cccs1 (stereo unspecified)	-4	101	-1.4	65*
Cn1c(N)c(C#N)c2c(c1=S)CCCC2	-45	88*	-2.8*	24
O=C1c2ccccc2C(=O)C1(O)N1CCOCC1	19	34*	0	2
Cc1cc(C)c2c(=O)n(C(=O)c3cccs3)sc2n1	16	121	-0.6	100*
N#Cc1ccccc1NC(=O)COC(=O)c1ccccc1	nt	101	0	-11
CC(CO)(CO)NC(=S)Nc1ccc(F)c(Cl)c1	0	107	0.25	55*
COC(=O)CC1(O)c2ccccc2C(=O)N1Cc1ccccc1 (stereo unspecified)	nt	nt	-0.6	nt
COC(=O)c1c(NC(=O)CCCOc2ccc(C)cc2)sc2c1CCCC2	nt	95	nt	nt
Nc1cccc(F)c1CNCC(O)COc1ccc(Cl)c(Cl)c1 (stereo unspecified)	nt	nt	-0.25	nt
O=C(Cn1cc(SCc2ccc(C(F)(F)F)cc2)c2ccccc21)N1CCCCC1	nt	44*	nt	nt
C=CCNC(=O)c1cc(-c2ccccc2)on1	34*	100	-0.1	8
N#CC1(NC(=O)CN2CCCCC2c2nc3ccccc3s2)CCCC1 (stereo unspecified)	-19	101	-0.6	-5
COc1ccc(-c2cc(-c3ccccc3)c(C#N)c(SCC(O)CS(=O)(=O)Cc3ccc(Cl)cc3)n2)cc1 (stereo unspecified)	nt	105	nt	nt
COc1cc(OC)cc(C(=O)N2CCC(C(=O)NCCc3ccccc3)CC2)c1	48*	102	2	3
CC(NC(=O)c1cc(=O)[nH]c2ccc(S(=O)(=O)N3CCOCC3)cc12)C12CC3CC(CC(C3)C1)C2 (stereo unspecified)	-13	-9.0*	-0.2	11
CCc1ccc(S(=O)(=O)N2CCCC2C(=O)OC)cc1 (stereo unspecified)	-32	103	-0.5	-14
CCn1c(C)nc2cc(OC)ccc21	nt	102	0.9	6
Cc1ccc2c(c1Br)C(=C(C#N)C#N)C(=O)N2	-53	84*	-0.3	-124
O=C(Nc1ccc(NC(=O)c2ccccc2O)cc1)c1ccccc1	nt	nt	1.1	nt
Cn1c(=O)[nH]c2c(nc(-c3ccccc3)n2C)c1=O	5	109	2.1	nt
S=C(c1cccs1)N1CCOCC1	-7	100	0.45	70*
CCS(=O)(=O)c1ccc2oc(Nc3cc(C)cc(C)c3)nc2c1	-13	103	-0.5	14
N#CCc1nc(-c2cccc(Cl)c2)n[nH]1	12	101	0.85	74*
SMILES	Mtb MenB inh	Polio RdRp inh	AID504770	Mtb MbtI inh
COc1ccc(C(=O)c2nc3ccccc3n2C(C)C)cc1OC	-17	101	-4.6*	-4
COc1ccc(-c2n[nH]c(=S)n2/N=C/c2c(C)nn(-c3ccccc3)c2C)cc1OC	-17	101	0.9	2
COc1cccc(C2CC(=O)NC(SC)=C2C#N)c1 (stereo unspecified)	-13	104	-0.75	-8
Cc1ccc(NC(=O)COC(=O)C2CCCN2C2=NS(=O)(=O)c3ccccc32)cc1C (stereo unspecified)	-10	106	2.1	0
CCN1C(=O)/C(=C\c2ccc(-c3ccc(Cl)c(C(=O)O)c3)o2)SC1=S	-159	75	-1.1	67*
Cc1ccc(C(N)=S)c(=O)[nH]1	-55	85*	-0.2	173
Nc1nnn2c(=O)c3cccc4cccc(c43)c12	-1	97	0.1	-10
Cc1cc(C)n(C(C)CNC(=O)c2ccccc2)n1 (stereo unspecified)	-48	104	-0.85	-9
CCOc1ccc2[nH]c(=O)c(CN(C(=S)NCc3ccco3)C3CCCC3)cc2c1	-22	102	1.5	-26
O=C(/C=C/c1ccco1)OCC(=O)c1ccc(Cl)s1	-5	102	-0.6	0
CNc1nc(-c2ccccc2)[n+](-c2ccccc2)s1	nt	102	-0.45	100*
CCc1cccc(NC(=O)C2COc3ccccc3O2)c1 (stereo unspecified)	-5	102	-0.3	8
CN(C)c1ccc(NC(=O)CSc2nc(N)cc(=O)[nH]2)cc1	28*	99	-0.05	7
COC(=O)c1c(-c2cccs2)csc1NC(=O)c1ccc(Cl)cc1	nt	67*	nt	nt
O=Nc1ccc(NNC(=O)c2ccccc2O)cc1	-414	101	-2.9*	46
CCOc1ccc(CN2CCc3nc(N4CCN(c5ccccn5)CC4)ncc3C2)cc1OC	nt	13*	nt	nt
O=C1CCCCCN1Sc1ccccc1	9	102	-0.5	70*
Cc1cccc(NC(=S)Nn2c(O)c(C)sc2=S)c1	-67	99	-0.6	93*
O=C1C=CC(=O)N1c1ccccc1F	-20	104	-4.7*	100*
O=C(COc1ccc(C(F)(F)F)cc1)c1ccc2c(c1)OCCO2	-13	103	0.45	-2
COc1ccc2nc3oc(C(=O)NCCC4=CCCCC4)cc3cc2c1	-3	102	-5.2*	-82
C[n+]1c(CF)sc2ccccc21	nt	98	-0.85	97*
COc1ccc(-c2cn3c(n2)sc2cc(C(=O)NCCCN4CCCCCC4)ccc23)cc1	nt	100	nt	nt
COc1nc(NC(=O)NS(=O)(=O)Nc2cccc3cccnc23)nc(OC)n1	7	79*	0.55	2
COC(=O)c1c(N2C(=O)CCC2=O)sc2c1CCCC2	-2	101	-3.2*	-21
SMILES	Mtb MenB inh	Polio RdRp inh	AID504770	Mtb MbtI inh
COc1ccccc1OCCn1cc(/C=C2/SC(=S)NC2=O)c2ccccc21	-94	98	0.5	59*
Cc1ccc2nc(-c3ccc(NC(=S)NC(=O)Cc4ccccc4)cc3O)oc2c1	-3	100	0.2	-12
CNC(=O)Oc1c(Br)cc2sc(=O)oc2c1Br	9	95	0.05	100*
CCOC(=O)c1s/c(=N/N=C(C)C)n(C)c1C	-15	102	-0.8	56*
CCNc1ncnc2c1nnn2CC	-47	99	1.9	86*
O=C1Oc2ccccc2C(=O)/C1=C/N1CCc2ccccc21	nt	100	-0.5	-5
S=C(NCCc1ccccc1)c1ccccc1	-9	103	-0.35	-10
O=C1CCC/C(=N\NC(=O)CCCOc2ccc(Cl)cc2Cl)C1	-16	104	1	-1
Cc1ccc(-n2c(=O)c3ccccc3n3c(SCC4CCCCO4)nnc23)c(C)c1 (stereo unspecified)	-26	104	0.95	70
CCSc1nc2c(cnn2-c2ccccc2)c(=O)[nH]1	nt	nt	0.5	nt
CC1=C(C)C(=O)C(NCc2ccco2)=CC1=O	-120	74*	-1.1	8
CC(C)n1c(=S)[nH]c2c1c(=O)[nH]c(=O)n2C	0	101	-0.3	102*!
